{"source": "PubChem BioAssay (NCI)", "note": "This is part of a sample that, as a whole, favours compounds with a hit. Of some 83,000 tested, about 20% had one in any assay.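 In brief: 96-well plates, 48 h treatment, single concentration, percent growth endpoint.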 Active and inactive are the calls of the source."}
{"tested_on": "HL-60(TB) leukemia", "test": "NCI-60 one-dose screen, 48 h (100 = growth as untreated, 0 = no growth, -100 = all killed)", "conditions": "10 µM unless noted", "description": "Growth inhibition of the HL-60(TB) human tumor cell line is measured as a screen for anti-cancer activity. Cells are grown in 96 well plates and exposed to the test compound for 48 hours. Compounds are tested at a single concentration, which is 10^-5 M for most compounds. The reported endpoint is percent growth (GI% or GIPRCNT), where numbers from 0 - 100% represent growth inhibition, and numbers from -100% - 0 represent cell death. For example, a value of 40 represents 60% growth inhibition. A value of 0 means no net growth occurred over the course of the experiment. A value of -40 indicates 40% of cells at the beginning of the experiment died by the end of the experiment. A value of -100 means all cells are dead at the end of the experiment.\nNCI-60 Human Tumor Cell Lines Screen was performed using the standard one-dose NCI protocol, which is described in more detail at https://dtp.cancer.gov/discovery_development/nci-60/default.htm.\nCompounds with GIPRCNT values below 10 were considered active. Activity score was based on GIPRCNT using the following formula: […]\nScore is 0 for GIPRCNT values of 100 or above, 50 for GIPRCNT values of 0, and 100 for GIPRCNT values of -100."}
{"smiles": "Oc1ccc(/C=N/Nc2nc3ccccc3s2)c(O)c1", "growth": "0.859% (active)"}
{"smiles": "CC(=O)Nc1cccc(-n2c(=O)n(C3CC3)c(=O)c3c(Nc4ccc(I)cc4F)n(C)c(=O)c(C)c32)c1", "growth": "27.1% (inactive)"}
{"smiles": "O=C1/C(=C/c2ccc(Cl)cc2)CN(Cc2cn(CCNc3ccnc4cc(Cl)ccc34)nn2)C/C1=C\\c1ccc(Cl)cc1", "growth": "-51.5% (active)"}
{"smiles": "CN1CCN(CC(=O)Nc2nc3c(s2)Nc2cc(Cl)c(Cl)cc2NC3=O)CC1", "growth": "81.9% (inactive)"}
{"smiles": "CSc1nc(NCc2ccccc2)c(C#N)c(-c2cccc([N+](=O)[O-])c2)n1", "growth": "107% (inactive)"}
{"smiles": "COc1cc2c(cc1OCCCOC1=C=C=C(c3ccc4c(c3)c3cc(-c5ccc(OCCCOc6cc7c(cc6OC)C(=O)N6CCC[C@H]6C=N7)cc5)ccc3n4S(=O)(=O)c3ccc(C)cc3)C=C1)N=C[C@@H]1CCCN1C2=O", "growth": "10.5% (inactive)"}
{"smiles": "O=C(Nc1cccc(C2=NCCN2)c1)c1cccc(C(=O)Nc2cccc(C3=NCCN3)c2)c1", "growth": "98.7% (inactive)"}
{"smiles": "BrC1CC(Br)c2c1c1c(c3c2C(Br)CC3Br)C(Br)CC1Br", "note": "(stereo not given)", "growth": "55.7% (inactive)"}
{"smiles": "C=C1C(=O)O[C@H]2[C@H]1CC/C(COC(=O)NCc1ccc(OC)c(OC)c1)=C\\CC[C@@]1(C)O[C@@H]21", "growth": "35.8% (inactive)"}
{"smiles": "C=C1C(=O)O[C@H]2[C@H]1CC/C(COC(=O)NCCc1c[nH]c3ccc(OC)cc13)=C\\CC[C@@]1(C)O[C@@H]21", "growth": "-42.8% (active)"}
{"smiles": "COc1cccc2nc(Nc3ccc(NC(=O)c4ccc5ncccc5c4)cc3)ccc12", "growth": "91% (inactive)"}
{"smiles": "CC[C@H](Nc1ncnc2nc[nH]c12)c1nc2cccc(NCc3ccc(C(=O)NO)nc3)c2c(=O)n1-c1ccccc1", "growth": "17.8% (inactive)"}
{"smiles": "COc1cc(/C=C/C(=O)c2ccc(F)cc2)ccc1OCCCCOc1ccc(/C=C/C(=O)c2c(C)nc3ccccc3c2C)cc1OC", "growth": "79.8% (inactive)"}
{"smiles": "O=C1NC(=O)C(Cc2ccc(OCc3ccc(-c4ccc(Cl)cc4Cl)cc3)cc2)S1", "note": "(stereo not given)", "growth": "56.9% (inactive)"}
{"smiles": "CC(C)CSc1nc(NN)c(C#N)c(-c2ccc(F)cc2)n1", "growth": "94.4% (inactive)"}
{"smiles": "COc1ccc(-c2cc(C(=O)N=Nc3c(O)[nH]c4ccc(Br)cc34)no2)cc1", "growth": "95.1% (inactive)"}
{"smiles": "Nc1nc(Nc2ccccc2)c2ncn(Cc3cc4c(cc3Br)OCO4)c2n1", "growth": "-11.7% (active)"}
{"smiles": "COc1cc(NCCCN(CC(C)C)CC(C)C)c2ncccc2c1", "growth": "89.8% (inactive)"}
{"smiles": "COc1ccc(-c2nc3ccccc3n3cccc23)cc1", "growth": "104% (inactive)"}
{"smiles": "Cc1nc(S(=O)(=O)c2ccccc2)c(S(=O)(=O)Cc2ccc([N+](=O)[O-])cc2)o1", "growth": "89.9% (inactive)"}
{"smiles": "Cn1cnc(-c2cc3nccc(Oc4ccc(NC(=S)NC(=O)Cc5ccccc5)cc4F)c3s2)c1", "growth": "80% (inactive)"}
{"smiles": "O=C1C=C(Nc2ccc([N+](=O)[O-])cc2)c2ccccc2C1=O", "growth": "3.59% (active)"}
{"smiles": "O=C1CCCCC=C1C[N+](=O)[O-]", "growth": "0.0104% (active)"}
{"smiles": "O=[N+]([O-])c1ccc(Oc2nc(Nc3ccc(O[C@H]4CO[C@H]5[C@@H]4OC[C@@H]5O)c(Cl)c3)ncc2F)c(Cl)c1", "growth": "25.6% (inactive)"}
{"smiles": "O=C(Nc1nc(-c2ccccc2Cl)cs1)c1cc(-c2ccc(Cl)cc2)nc2ccc(Cl)cc12", "growth": "-21.9% (active)"}
{"smiles": "Fc1ccc(NCc2nnc(-c3ccc(Cl)cc3)o2)cc1", "growth": "69.5% (inactive)"}
{"smiles": "CCCS(=O)(=O)c1nc(NC2CC2)cc(-c2ccc3c(ccn3C3CC(C)(C)NC(C)(C)C3)c2)n1", "growth": "-61.7% (active)"}
{"smiles": "CC(C)(C)OC(=O)N1CC(Cn2cc(C(F)(F)F)c3c(Cl)ncnc32)C1", "growth": "-67.5% (active)"}
{"smiles": "COc1cc(C=Nc2oc(-c3ccccc3)c(-c3ccccc3)c2C#N)cc(CN2CCCC2)c1O", "growth": "102% (inactive)"}
{"smiles": "Cc1nn(-c2ccccc2)c(Oc2c(Cl)cccc2Cl)c1/C=N/N=c1\\sc2ccccc2n1C", "growth": "43.1% (inactive)"}
{"smiles": "O=C(Nc1cc(Cl)cc2c1-c1ccc(Cl)cc1C2O)C(Cl)Cl", "note": "(stereo not given)", "growth": "76.2% (inactive)"}
{"smiles": "CCOc1cc2c(cc1OCC)C(c1cc(OC)c(O)cc1Cl)NCC2", "note": "(stereo not given)", "growth": "91.7% (inactive)"}
{"smiles": "Cc1nc2c(c(N3CCCc4ccccc43)n1)CCC2", "growth": "-42.3% (active)"}
{"smiles": "COc1ccc(C2=NN(C(C)=O)C(c3cn(-c4ccccc4)nc3-c3ccc(Cl)cc3)C2)cc1", "note": "(stereo not given)", "growth": "3.16% (active)"}
{"smiles": "O=c1c2cc(C(F)(F)F)ccc2sc2c(NCCCNCCO)nc3ccccc3c12", "growth": "-19% (active)"}
{"smiles": "CCN(CC)CCSc1ncnc2c1cnn2-c1ccc(S(N)(=O)=O)cc1", "growth": "72.4% (inactive)"}
{"smiles": "O=S(=O)(NCCNc1nccc(-c2c(-c3cccc(F)c3)nc3sccn23)n1)c1ccc(Cl)cc1", "growth": "95.9% (inactive)"}
{"smiles": "COc1c(CCC[P+](c2ccccc2)(c2ccccc2)c2ccccc2)cc2c(c1OC)OCO2", "growth": "10.2% (inactive)"}
{"smiles": "C#C[C@]1(O)CC[C@H]2[C@@H]3CC[C@H]4CC(F)(F)CC[C@]4(C)[C@H]3CC[C@@]21C", "growth": "107% (inactive)"}
{"smiles": "CC(=O)c1c(O)c(C)c(O)c2c1OC1=CC(=O)C(C(C)=O)C(=O)C12C", "note": "(stereo not given)", "growth": "45.4% (inactive)"}
